APP transl inh: APP translation inhibition. AID 1285. inhibition, % at 2 µM. SH-SY5Y APP 5'UTR-luciferase reporter, luminescence. actives 0.82% (n = 190,000);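 active = inhibition above a set limit, derived from the sample mean plus 3 SD, cut at about 45% in these data; inconclusive = one replicate passes the limit while the other fails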
KLF5 inhibitor: kruppel-like factor 5 inhibition; AID 1700; DLD-1 KLF5 promoter-luciferase reporter, luminescence; inhibition, % at 5 µM; actives 0.23% (n = 290,000);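 active = inhibition above a per-plate limit of that plate's mean compound inhibition plus 3 SD, cut at about 60% in these data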;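 note: 0% = DMSO wells and 100% = LY294002 at 200 µM; higher means less KLF5 promoter-driven luciferase light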
aSyn UTR inh: 5' untranslated region of α-synuclein, MLPCN primary screen; alpha-synuclein 5'UTR reporter, inhibitor activity; inhibition, % (tested at 7.5 µM); actives 0.82% (n = 300,000); AID 1813; in the data active = inhibition above about 60%; inconclusive = no clear call, values can overlap the other calls;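 note: H4 neuroglioblastoma cells stably carrying SNCA 5'UTR luciferase fusion; 0% = DMSO wells and 100% = positive control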
IEC-6 tox: IEC-6 cytotoxicity, counter-screen for KLF5 inhibitors. inhibition, % at 5 µM. AID 1825. luminescence viability. actives 0.78% (n = 290,000); in the data active = inhibition above about 22%;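 note: 0% = plate median of test compound wells and 100% = cytotoxic reference compound wells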
BaF3 parental: parental Ba/F3 viability inhibition as JAK2V617F counter-screen; actives 1.1% (n = 220,000); CellTiter-Glo ATP luminescence; inhibition, % at 5.6 µM;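 active = inhibition above a per-campaign cutoff, the mean inhibition of all tested compounds plus 3 SD, cut at about 27% in these data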;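 note: 0% = DMSO wells and 100% = JAK Inhibitor I control wells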
Ba/F3 V617F tox: lowers viability of Ba/F3 cells expressing EpoR and JAK2V617F. ATP luminescence. inhibition, % at 5.6 µM. actives 1.1% (n = 220,000). AID 1446;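 active = inhibition above the campaign mean plus 3 SD over all tested compounds, cut at about 24% in these data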;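 note: cytokine-independent growth of Ba/F3 cells driven by EpoR plus mutant JAK2; 0% = DMSO-treated cells and 100% = JAK inhibitor I control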
An asterisk follows results filed as active; ? = inconclusive; nt = no result given. Compounds with a hit are over-represented: about 2.2% of the library has one in this group of screens.

SMILES	APP transl inh	KLF5 inhibitor	aSyn UTR inh	IEC-6 tox	BaF3 parental	Ba/F3 V617F tox
COc1ccc(CNC(=O)Oc2ccccc2)cc1Cl	nt	-1.4	6.9	-2.2	1.5	0.5
O=C1CSc2ccc(C(=O)Nc3cccc(S(=O)(=O)Nc4ccc(Br)cc4)c3)cc2N1	6.6	8.4	-1.1	3.5	43.9*	16.8
CC(OC(=O)c1ccc(NC(=O)CC#N)cc1)C(=O)NC(=O)NC1CCCCC1 (stereo not drawn)	nt	-31.2	8.8	3.5	nt	nt
O=C(CSCc1ccc([N+](=O)[O-])cc1)N/N=C/c1ccncc1	-7.9	-26.7	-5.4	-2.1	83.8*	2.1
CCCCOc1ccc(CSCCN=C(N)N)cc1	-40.8	-20.9	-58.4	1.8	76.2*	38.5*
O=C(c1ccc(F)cc1)C(CN1CCOCC1)c1ccccc1 (stereo not drawn)	94.8*	-34.0	-8.6	-2.9	5.0	7.7
CCCOc1ccc(C(=O)NNC(=S)NC(=O)CC)cc1	-1.9	-5.7	85.4*	8.3	1.3	4.9
CCOC(=O)c1ccc(-c2c(-c3ccc4c(c3)OCO4)noc2-c2ccsc2)cc1F	nt	-0.7	-0.2	-0.2	nt	nt
COc1ccc(C2C3=C(CCCC3=O)Nc3nc(-c4cc(OC)c(OC)c(OC)c4)nn32)cc1OC (stereo not drawn)	-3.4	-25.1	-5.8	0.8	93.0*	-0.1
O=C(CCN1C(=O)c2ccccc2S1(=O)=O)Nc1cc(Cl)ccc1Cl	nt	nt	-8.5	nt	nt	nt
CCOc1cc(C(=O)Nc2ccc(S(=O)(=O)N3CCCCC3)cc2)ccc1OCC(=O)N1CCOCC1	nt	nt	3.3	nt	nt	nt
c1ccc(Cn2c(-c3ccccc3)c[n+]3c2SCCC3)cc1	nt	-8.1	-5.0	-4.4	62.6*	73.1*
N#Cc1ccc(NC(=O)c2cc(S(=O)(=O)N3CCOCC3)ccc2N2CCCC2)cc1	nt	nt	9.9	nt	nt	nt
CC1(C)CC(=O)C(C(=O)C2CCN(S(=O)(=O)c3ccccc3)CC2)C(=O)C1	1.0	-27.9	7.4	1.2	5.7	2.2
CCOc1ccc(N(C(C)C(=O)N2CCCC2)S(C)(=O)=O)cc1 (stereo not drawn)	nt	-24.4	-2.0	-4.1	nt	nt
COc1ccc(Nc2oc(COc3ccc(Cl)cc3)nc2C#N)cc1	-3.6	1.5	90.6*	-2.3	2.2	2.8
CCN(CC)S(=O)(=O)c1ccc(N2CCOCC2)c(NC(=O)c2cc(-c3ccccn3)nc3ccccc23)c1	39.1	9.6	88.4*	-0.6	9.8	-1.7
c1ccc(-c2ccc(C3=Nn4c(nnc4-c4cccs4)SC3)cc2)cc1	nt	10.5	28.2	7.6	2.3	-0.7
C=CCN1CN(Cc2ccco2)CNC1=S	62.0*	-8.5	9.0	-3.4	2.6	-3.1
CN(C[C@H](Cc1ccccc1)N(C[C@@H](CC1CCCCC1)N(CCc1ccccc1)N=O)N=O)N=O	-3.7	-12.8	26.2	3.7	2.9	-2.1
O=C(c1ccc(F)cc1)N(C(=O)c1ccc(F)cc1)c1ncccn1	70.7*	-31.8	8.1	-1.4	1.6	-1.6
CCN1CCN(Cc2ccc(NC(=O)Nc3ccccc3Cl)cc2)CC1	-140.6	-95.9	-87.0	3.7	8.6	1.8
CCCCn1nnnc1SCC(=O)NC1CCCCC1	nt	-0.8	5.1	7.3	nt	nt
CCCC[n+]1ccn(C2=C([O-])c3ccccc3C(=O)/C2=N\S(=O)(=O)c2ccc(Cl)cc2)c1	nt	-34.2	66.0*	4.6	-1.2	5.3
Cc1ccccc1NNC(N)=S	-21.7	-9.6	14.0	-0.4	3.5	-1.0
SMILES	APP transl inh	KLF5 inhibitor	aSyn UTR inh	IEC-6 tox	BaF3 parental	Ba/F3 V617F tox
O=C(N/N=C/c1ccc2c(c1)OCO2)C1CC1	nt	-73.9	-66.7	-0.1	nt	nt
O=C(C1CCCN(S(=O)(=O)c2cc(Cl)ccc2Cl)C1)N1CCOCC1 (stereo not drawn)	nt	-4.3	-11.2	7.4	nt	nt
CN1/C(=C\C(=O)Nc2ccc(Cl)cc2)C(C)(C)c2ccccc21	-30.5	-42.3	-6.6	-2.1	4.3	1.4
COc1ccc(C2CC(=O)N3C(=C2C#N)SCC3(O)c2ccccc2)cc1 (stereo not drawn)	-20.5	0.9	22.8	5.2	-0.7	-5.1
COc1cccc(C2=NOC(C(=O)NCc3ccc(F)cc3)C2)c1 (stereo not drawn)	-10.4	-43.1	-10.5	-1.2	4.2	-0.7
CCOC(=O)N1CCN(C(=O)CN(c2ccc(OCC)cc2)S(C)(=O)=O)CC1	11.8	-5.2	27.5	2.1	2.2	-2.7
Cc1[nH]n(-c2ccccc2)c(=O)c1N=Nc1c(O)cc(S(=O)(=O)N(C)C)c2ccccc12	nt	nt	70.7*	nt	nt	nt
Cc1nc(C(=O)O)cc2c1[nH]c1ccccc12	nt	nt	0.7	nt	nt	nt
CN1/C(=C\C=N\NC(=O)c2ccccc2Br)C(C)(C)c2ccccc21	3.7	-17.4	8.6	5.6	61.8*	54.2*
O=C(C1CC1)N1CCC(c2nc(-c3ccc(S(=O)(=O)NCC4CCCO4)cc3)no2)CC1 (stereo not drawn)	-10.1	-23.7	-24.3	6.7	34.6*	5.3
O=c1cc(-c2ccccc2)nc2cc(-c3ccc(F)cc3)[nH]n12	nt	nt	-109.4	nt	nt	nt
O=C(Nc1ncc(Cc2ccc(SC(F)F)cc2)s1)c1ccccc1	86.2*	2.8	67.7*	0.8	3.4	-1.8
N=c1c2c(n(Cc3ccccc3)c3c1CCC3)CCC2	-10.4	25.1	27.1	4.4	60.2*	62.2*
O=C(O)CCC(=O)NNc1ncnc2ccccc12	-15.7	-32.4	14.4	3.7	10.3	-2.0
N#Cc1c(N)n(C2CCCCC2)c2nc3ccccc3nc12	3.4	12.9	62.2*	-0.1	2.7	-0.1
Cc1cccc(-c2nc(CNC(=O)c3ccco3)cs2)c1	nt	-49.2	-42.3	-2.4	nt	nt
CC(=O)/C=C/n1c(=S)oc2ccccc21	86.6*	-44.7	-30.3	6.5	4.7	15.5
O=C1CC(c2cc(Br)ccc2F)c2cc3c(cc2N1)CCC3 (stereo not drawn)	40.8	-0.5	65.1*	-6.2	4.3	-3.8
Cc1ccc(C(=O)Nc2ccc3ncccc3c2)cc1	nt	45.4	84.1*	1.2	nt	nt
O=C(CCCN1C(=O)/C(=C/c2ccccc2Cl)SC1=S)NNC(=O)c1cccnc1	nt	-4.9	20.2	0.0	0.8	3.8
Clc1ccc(C2=C3CCCCn4c(-c5ccccc5)c[n+](c43)C2)cc1	0.7	6.5	15.3	-10.2	1.4	-4.0
CC1CC2(CCCC2)N(C(=O)N(C)C)c2ccc(F)cc21 (stereo not drawn)	nt	2.3	-6.5	-3.2	nt	nt
O=C(Cn1c(-c2ccccc2)c[n+]2ccsc12)c1ccc(Br)cc1	15.5	-12.7	-21.9	0.5	40.5*	27.2*
Cn1c(NC(=O)C[n+]2cc(-c3ccc(Cl)cc3)n3c2CCC3)cc(=O)n(C)c1=O	-0.5	-38.3	-4.7	2.9	7.4	1.4
COc1ccc2oc(=O)c(C(=O)NCCc3ccc(OC)c(OC)c3)cc2c1	nt	-2.9	-4.2	4.3	nt	nt
N=C(N)c1ccc(OCCCCCOc2ccc(C(=N)N)cc2)cc1	3.0	10.3	67.0*	-1.7	53.0*	63.4*
Cc1n(CC(=O)c2ccc(F)cc2)c2ccccc2[n+]1C	6.5	-18.8	5.5	4.8	27.8*	14.8
CCOC(=O)c1cccc(N2C(=O)C3C4C=CC(CC4)C3C2=O)c1 (stereo not drawn)	nt	-20.7	10.2	2.6	nt	nt
COC(=O)c1ccccc1NC(=O)CSc1nc(-c2ccco2)cc(C(F)(F)F)n1	73.2*	-10.8	nt	-2.4	5.0	-1.5

Source: PubChem (several laboratories)
